How the values were obtained:
Assay type in all cases: functional
Plasmodium falciparum [1] = assay: GSK_TCMDC: Inhibition of Plasmodium falciparum 3D7 in whole red blood cells, using parasite LDH activity as an index of growth. Test compounds present at 2uM
Plasmodium falciparum [2] = assay: GSK_TCMDC: Inhibition of Plasmodium falciparum Dd2 in whole red blood cells, using parasite LDH activity as an index of growth. Test compounds present at 2uM
HepG2 = assay: GSK_TCMDC: Percent inhibition of human HepG2 cell line. Test compounds present at 10uM.

SMILES | Inhibition (Plasmodium falciparum [1]) | Inhibition (Plasmodium falciparum [2]) | Inhibition (HepG2)
CN1CCC=C(C(=O)NCC(C)(C)c2nc(-c3ccc(Cl)c(O)c3)c(-c3ccncc3)[nH]2)C1.Cl | 96% | 96% | 39%
CCN(CCCN1CCCCC1)c1cc(C)nc(Nc2cc(Br)ccc2C)n1.O=C(O)C(F)(F)F | 98% | 39% | 32%
CCOC(=O)c1c(C)noc1Nc1cccc(C)c1C | 98% | 0% | 8%
O=C(NCCCCN1CCC(c2ccc3c(c2OCC(O)c2ccc(Cl)cc2)CCCC3)CC1)c1ccc(-c2ccc(C(F)(F)F)cc2)cc1 (stereo not drawn) | 89% | 67% | 100%
O=C(CCNc1ccnc(NCCc2ccc(F)cc2)n1)Nc1ccccc1.O=C(O)C(F)(F)F | 95% | 10% | 9%
Cl.N#Cc1ccc(-c2ccc3nc(N4CCCN(C5CCC5)CC4)ccc3c2)cc1 | 96% | 14% | 36%
O=C(O)C(F)(F)F.c1ccc(CCNCc2ccc(-c3cccc(-c4nc5ccccc5[nH]4)c3)cc2)nc1 | 100% | 87% | 36%
O=C(Nc1cccc(C(F)(F)F)c1)Nc1ccc(Cl)c(Cl)c1 | 100% | 100% | 5%
COc1ccc2c(N/N=C/c3cccc([N+](=O)[O-])c3)cc(C)nc2c1 | 100% | 97% | 18%
CCC(=O)NC(c1ccco1)c1cc(Cl)c2cccnc2c1O (stereo not drawn) | 89% | 74% | 58%
CC1(C)N=C(N)N=C(N)N1OCCCCON1C(N)=NC(N)=NC1(C)C | 97% | 95% | 54%
